A short description of experiment [1]: qHTS RealTime-Glo MT Cell Viability Assay in HepG2 cells - 40 hour (AID 1224870). Note: nearly all actives have a fitted effect of over 50% in size. Put shortly:
(§1)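 HepG2 cells (600/well) mixed with RealTime-Glo MT reagent, settled 5 h at 37 C/5% CO2 before compound addition. Nonlytic NanoLuc luminescence from viable-cell prosubstrate reduction read repeatedly during 40 h treatment at 37 C.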

Experiment [2] is described as follows: A CellTox Green Cytotoxicity Assay to monitor cytotoxicity in HEK293 cells - 40 hour (AID 1224871). Note: nearly all actives have a fitted effect of over 45% in size. Note: potency is the fitted concentration of half-maximal effect. The method in brief: (§2)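 Real-time, in one plate: 600 HEK293 cells/well with dead-cell DNA dye, pinned compound after 5 h, 37 C incubation over 40 h; viable cells give no appreciable fluorescence.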
Experiment [3] is described as follows: qHTS RealTime-Glo MT Cell Viability Assay in HEK293 cells - 16 hour (AID 1224872). Note: top concentration of the series differs between compounds; nearly all actives have a fitted effect of over 50% in size. Put shortly: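 Tox21 10K qHTS, HEK293, 600 cells/well, RealTime-Glo reagent co-dispensed with cells; 5 h preincubation, compound by pintool, 37 C, luminescence at 0–40 h.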
For orientation: qHTS replaces the single test concentration by a dilution series.

Experiment [4] is described as follows: qHTS RealTime-Glo MT Cell Viability Assay in HepG2 cells - 8 hour (AID 1224873). Note: nearly all actives have a fitted effect of over 55% in size. The method in brief: as §1
The nature of experiment [5]: qHTS RealTime-Glo MT Cell Viability Assay in HEK293 cells - 40 hour (AID 1224874). Note: nearly all actives have a fitted effect of over 50% in size. The settings on record: RealTime-Glo luminescence; max response: stronger effect = lower value. Put shortly: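 Kinetic, non-lysing viability readout. Seed HEK293 (600/well) with reagent, incubate 5 h at 37 C/5% CO2, pin 23 nL compound in DMSO, incubate at 37 C, read luminescence at 0, 8, 16, 24, 32, 40 h.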

Experiment [6] in a line: A CellTox Green Cytotoxicity Assay to monitor cytotoxicity in HEK293 cells - 24 hour (AID 1224875). Note: series mostly up to about 77 µM; nearly all actives have a fitted effect of over 45% in size. The method in brief:
as §2

Experiment [7] is described as follows: A CellTox Green Cytotoxicity Assay to monitor cytotoxicity in HepG2 cells - 16 hour (AID 1224876). Note: nearly all actives have a fitted effect of over 45% in size. Note: potency is the fitted concentration of half-maximal effect. Put shortly:
(§3)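 Cytotoxicity was tracked as dead-cell DNA fluorescence in HepG2 cells treated with test compounds at 37 C; each time-point value comes from one kinetic series spanning 0, 8, 16, 24, 32 and 40 h.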

Experiment [8] is described as follows: qHTS RealTime-Glo MT Cell Viability Assay in HepG2 cells - 32 hour (AID 1224877). Note: nearly all actives have a fitted effect of over 55% in size. Put shortly: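 Cells + NanoLuc/prosubstrate dispensed (600 cells/well) → 5 h at 37 C/5% CO2 → compounds in DMSO transferred → 40 h incubation at 37 C, luminescence read at 0, 8, 16, 24, 32, 40 h.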
Experiment [9] can be described thus: A CellTox Green Cytotoxicity Assay to monitor cytotoxicity in HepG2 cells - 24 hour (AID 1224878). Note: nearly all actives have a fitted effect of over 45% in size. Note: potency is the fitted concentration of half-maximal effect. The method in brief: as §3
Experiment [10] is described as follows: A CellTox Green Cytotoxicity Assay to monitor cytotoxicity in HepG2 cells - 40 hour (AID 1224879). Note: nearly all actives have a fitted effect of over 40% in size. Note: potency is the fitted concentration of half-maximal effect. The method in brief: as §3

Values joined by “and” are separate entries in the source; they are usually repeats but may differ in a detail not shown here. Equal values may be shown once. Inconclusive results are not listed. A structure can be active in one record and inactive in another. Active and inactive are the calls of the source. Calls come from the whole dose curve; as a rule, active = well fitted curve in the direction sought with a large enough effect in the repeat runs; inconclusive = weak or mixed curves; inactive = no such curve, though single readings can be large; an effect the other way counts as inactive or inconclusive.
% is set by controls: 0 for no effect and ±100 for the full control effect.

Consider `OCCCCO`, for which the compound was classed as inactive in experiment [1], in [3], in experiment [4] and in experiment [8]. Moreover, the Potency entry in experiment [2], in experiment [6], in [7], in [9] and in experiment [10] was “inactive” each time. In addition, the max response in [5] was 2.32% (inactive) and 1.82% (inactive).
For the compound `Nc1ccc(N)cc1`, the outcome in experiment [1], in experiment [3], in experiment [4] and in experiment [8] was inactive. Moreover, the Potency result in experiment [2], in [6], in experiment [7], in experiment [9] and in experiment [10] was “inactive” in each case. Further, in experiment [5], the max response was 13.6% (inactive) and -13% (inactive).
As for `C=CCN=C=S`, the compound was classed as inactive in experiment [1], in experiment [3] and in experiment [8]. The Potency entry in experiment [2], in experiment [6], in experiment [7], in experiment [9] and in [10] was “inactive” in each case. Also, the max response in [5] is 17.8% (inactive) and 1.95% (inactive).
Consider `CCOC(=O)CC(SP(=O)(OC)OC)C(=O)OCC` (stereo not given), for which the compound was called inactive in [1], in experiment [3] and in experiment [8]. For the same compound, the Potency result in experiment [2], in experiment [6], in experiment [7], in [9] and in experiment [10] was “inactive” throughout. Further, the max response in experiment [5] is 11.3% (inactive) and 26.8% (inactive).
In the case of `CSc1nnc(C(C)(C)C)c(=O)n1N`, the compound was called inactive in experiment [1], in experiment [3] and in [8]. The Potency result in experiment [2], in experiment [6], in experiment [7], in experiment [9] and in experiment [10] was “inactive” each time. For the same compound, the max response in experiment [5] was -23.1% (inactive) and -14.9% (inactive).
Turning to `CC(C)c1cccc(C(C)C)c1O`, the result in experiment [1], in experiment [3] and in [8] was inactive. Further, the Potency in [2] was 24.5 µM (active) and 43.6 µM (active) and inactive; in experiment [7], 43.6 µM (active) and inactive; in experiment [9], 43.6 µM (active) and inactive; in [10], 43.6 µM (active) and inactive. Moreover, the max response in [5] was -0.191% (inactive) and -2.39% (inactive) and 0.656% (inactive).
Regarding `Cc1cccc(C)c1N`, the result in [1], in [3] and in experiment [8] was inactive. The Potency result in experiment [2], in experiment [6], in experiment [7], in [9] and in experiment [10] was “inactive” each time. Also, the max response in [5] is -0.963% (inactive) and 19.7% (inactive).
On to `O=C(O)c1cc(Oc2ccc(C(F)(F)F)cc2Cl)ccc1[N+](=O)[O-]`, for which the result in experiment [1], in experiment [3] and in [8] was inactive. Further, the Potency entry in experiment [2], in [6], in experiment [7], in experiment [9] and in experiment [10] was “inactive” throughout. Moreover, the max response in experiment [5] is 3.72% (inactive) [middle of 4 runs].
In the case of `CN(C)C(=O)Nc1cccc(C(F)(F)F)c1`, the outcome in experiment [1], in experiment [3] and in experiment [8] was inactive. The Potency result in [2], in experiment [6], in experiment [7], in [9] and in experiment [10] was “inactive” in each case. Also, the max response in [5] was -22.8% (inactive) and -6.94% (inactive).
In the case of `CNc1cnn(-c2cccc(C(F)(F)F)c2)c(=O)c1Cl`, the compound was classed as inactive in experiment [1], in experiment [3] and in experiment [8]. Also, the Potency result in experiment [2], in experiment [6], in [7], in [9] and in experiment [10] was “inactive” throughout. In addition, the max response in experiment [5] is -24.9% (inactive) and -29.1% (inactive).
As for `CCCOC(=O)c1ccccc1C(=O)OCCC`, the compound was classed as inactive in experiment [1], in experiment [3] and in experiment [8]. The Potency entry in experiment [2], in experiment [6], in experiment [7], in experiment [9] and in experiment [10] was “inactive” in each case. For the same compound, the max response in [5] was 0.157% (inactive) and 0.878% (inactive).
As to `CCOP(=S)(OCC)Oc1ccc([N+](=O)[O-])cc1`, the compound was called inactive in [1], in [3] and in experiment [8]. Moreover, the Potency result in experiment [2], in experiment [6], in [7], in [9] and in [10] was “inactive” in each case. For the same compound, the max response in [5] is -18.1% (inactive) and -17.8% (inactive).
In the case of `CC(C)CCCCCCOC(=O)c1ccccc1C(=O)OCCCCCCC(C)C`, the result in experiment [1], in [3] and in [8] was inactive. The Potency result in experiment [2], in experiment [6], in [7], in experiment [9] and in experiment [10] was “inactive” in each case. Besides, the max response in experiment [5] is 12.6% (inactive) and 8.04% (inactive) and 6.43% (inactive).
`OC[C@@H](O)[C@H]1O[C@@H]2O[C@H](C(Cl)(Cl)Cl)O[C@@H]2[C@H]1O`: the compound was classed as inactive in [1], in experiment [3] and in experiment [8]. Moreover, the Potency entry in experiment [2], in experiment [6], in experiment [7], in experiment [9] and in experiment [10] was “inactive” in each case. The max response in experiment [5] was -9.36% (inactive) and 2.42% (inactive).
As to `O=C(O)C1C(C(=O)O)C2(Cl)C(Cl)=C(Cl)C1(Cl)C2(Cl)Cl` (stereo not given), the call in [1], in experiment [3] and in experiment [8] was inactive. Also, the Potency entry in experiment [2], in experiment [6], in experiment [7], in experiment [9] and in [10] was “inactive” each time. Moreover, in experiment [5], the max response is 9.62% (inactive) and 1.68% (inactive).
Regarding `NNc1ccccc1`, the compound was called inactive in [1], in experiment [3] and in [8]. Also, the Potency entry in experiment [2], in experiment [6], in [7], in experiment [9] and in experiment [10] was “inactive” each time. In addition, the max response in [5] was 3.45% (inactive) [middle of 5 runs].
As for `COC(C)(C)CCCC(C)C/C=C/C(C)=C/C(=O)OC(C)C` (stereo not given), the compound was called inactive in [1], in [3] and in [8]. Besides, the Potency entry in experiment [2], in [6], in experiment [7], in experiment [9] and in experiment [10] was “inactive” in each case. The max response in experiment [5] is 0.0106% (inactive).
Regarding `Cc1cccc(C)c1NC(=O)CN1CCCC1=O`, the result in experiment [1], in experiment [3] and in experiment [8] was inactive. The Potency entry in experiment [2], in experiment [6], in [7], in experiment [9] and in experiment [10] was “inactive” in each case. Besides, in experiment [5], the max response is 1.79% (inactive) and -7.42% (inactive) and 6.42% (inactive).
In the case of `COP(=S)(OC)Oc1ccc(SC)c(C)c1`, the outcome in experiment [1], in experiment [3] and in experiment [8] was inactive. The Potency entry in experiment [2], in [6], in experiment [7], in experiment [9] and in [10] was “inactive” throughout. For the same compound, the max response in experiment [5] is -4.14% (inactive) and -8.35% (inactive) and 5.42% (inactive).
For `COP(=S)(OC)SCN1C(=O)c2ccccc2C1=O`, the result in experiment [1], in experiment [3] and in [8] was inactive. For the same compound, the Potency entry in [2], in experiment [6], in experiment [7], in experiment [9] and in [10] was “inactive” each time. In addition, in experiment [5], the max response is 11.4% (inactive) and 4.29% (inactive) and 1.87% (inactive).
Take `CC(=O)C1CCOC1=O` (stereo not given): the outcome in experiment [1], in experiment [3] and in experiment [8] was inactive. Moreover, the Potency result in experiment [2], in [6], in experiment [7], in experiment [9] and in [10] was “inactive” each time. In experiment [5], the max response was 3.16% (inactive) and 1.64% (inactive).
